What all share (details): mRNA level, 48 h; actives raise or lower the signal
Read-out in assay [1]: Insulin Like Growth Factor 1 (IGF1), IGF1 (gene 3479)
The experiment in a line: LTEA_HepaRG_IGF1: Life Technologies and Expression Analysis (LTEA) Assay for Insulin Like Growth Factor 1 (IGF1) using HepaRG (AID 2283506). The method, boiled down:
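Differentiated human HepaRG cells were dosed for 48 h in serum-free induction medium with 0.5% DMSO, eight half-log concentrations up to 100 uM, in duplicate. IGF1 mRNA was quantified by qRT-PCR normalized to ACTB, GAPDH, POLR2A; bidirectional fitting versus DMSO.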

Read-out in assay [2]: Intercellular Adhesion Molecule 1 (ICAM1), ICAM1 (gene 3383)
Briefly: LTEA_HepaRG_ICAM1: Life Technologies and Expression Analysis (LTEA) Assay for Intercellular Adhesion Molecule 1 (ICAM1) using HepaRG (AID 2283507). In outline:
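Using the human liver line HepaRG, compounds are tested in duplicate over 48 h at concentrations up to 100 uM. Expression is determined by TaqMan qRT-PCR, normalized to endogenous controls, and analysed relative to 0.5% DMSO vehicle.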

Read-out in assay [3]: Insulin-like growth factor-binding protein 1 (IGFBP1), IGFBP1 (gene 3484)
The experiment in a line: LTEA_HepaRG_IGFBP1: Life Technologies and Expression Analysis (LTEA) Assay for Insulin-like growth factor-binding protein 1 (IGFBP1) using HepaRG (AID 2283508). In outline: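 HepaRG, 48 h, 8 conc. (max 100 uM, half-log), duplicates, 0.5% DMSO. Readout: TaqMan qRT-PCR, ACTB/GAPDH/POLR2A normalisation. Fit: bidirectional vs DMSO.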

Read-out in assay [4]: Interleukin 6 (IL6), IL6 (gene 3569)
Briefly: LTEA_HepaRG_IL6: Life Technologies and Expression Analysis (LTEA) Assay for Interleukin 6 (IL6) using HepaRG (AID 2283509). The method, boiled down:
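Differentiated human HepaRG cells, plated 48 h then switched to serum-free induction medium, were exposed in duplicate for 48 h to eight half-log concentrations up to 100 uM in 0.5% DMSO. IL6 mRNA measured by qRT-PCR, normalized to ACTB/GAPDH/POLR2A.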

Read-out in assay [5]: Interleukin 6 Receptor (IL6R), IL6R (gene 3570)
The experiment in a line: LTEA_HepaRG_IL6R: Life Technologies and Expression Analysis (LTEA) Assay for Interleukin 6 Receptor (IL6R) using HepaRG (AID 2283510). In outline: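 Differentiated human HepaRG cells, plated 48 h then switched to serum-free induction medium, were dosed in duplicate for 48 h at eight half-log concentrations up to 100 uM in 0.5% DMSO. IL6R mRNA quantified by qRT-PCR, normalized to ACTB/GAPDH/POLR2A; bidirectional fit versus DMSO.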

Read-out in assay [6]: Potassium channel subfamily K member 1 (KCNK1), KCNK1 (gene 3775)
The experiment in a line: LTEA_HepaRG_KCNK1: Life Technologies and Expression Analysis (LTEA) Assay for Potassium channel subfamily K member 1 (KCNK1) using HepaRG (AID 2283511). In outline:
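Differentiated human HepaRG cells in serum-free induction medium were exposed in duplicate for 48 h to 8 half-log concentrations up to 100 uM in 0.5% DMSO. KCNK1 mRNA was measured by TaqMan qRT-PCR, normalized to ACTB, GAPDH and POLR2A, and fitted bidirectionally versus DMSO.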

Read-out in assay [7]: Keratin 19 (KRT19), KRT19 (gene 3880)
The experiment in a line: LTEA_HepaRG_KRT19: Life Technologies and Expression Analysis (LTEA) Assay for Keratin 19 (KRT19) using HepaRG (AID 2283512). In outline:
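Readout is qRT-PCR of KRT19 mRNA, normalized to ACTB, GAPDH and POLR2A, from HepaRG cells treated 48 h with eight-point half-log dilutions topping at 100 uM. Activity in either direction is scored relative to 0.5% DMSO vehicle.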

Read-out in assay [8]: JUN Transcription Factor, JUN (gene 3725)
Briefly: LTEA_HepaRG_JUN: Life Technologies and Expression Analysis (LTEA) Assay for JUN Transcription Factor using HepaRG (AID 2283513). In outline:
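Differentiated HepaRG cells were exposed to chemicals for 48 h in serum-free induction medium, 8 concentrations from 100 uM in half-log steps, 0.5% DMSO vehicle, in duplicate. JUN mRNA was quantified by TaqMan qRT-PCR, normalized to ACTB, GAPDH, POLR2A.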

Read-out in assay [9]: Lipase C (LIPC), LIPC (gene 3990)
The experiment in a line: LTEA_HepaRG_LIPC: Life Technologies and Expression Analysis (LTEA) Assay for Lipase C (LIPC) using HepaRG (AID 2283514). In outline: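 Differentiated human HepaRG cells in serum-free induction medium were exposed in duplicate for 48 h to eight concentrations (top 100 uM, half-log steps, 0.5% DMSO). LIPC mRNA was quantified by TaqMan qRT-PCR, normalized to ACTB, GAPDH and POLR2A, with bidirectional fitting versus DMSO.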

Read-out in assay [10]: Lipoprotein lipase (LPL), LPL (gene 4023)
Briefly: LTEA_HepaRG_LPL: Life Technologies and Expression Analysis (LTEA) Assay for Lipoprotein lipase (LPL) using HepaRG (AID 2283515). In outline: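 Differentiated human HepaRG cells in serum-free induction medium were exposed in duplicate for 48 h to eight half-log concentrations (top 100 uM) in 0.5% DMSO. LPL mRNA was quantified by TaqMan qRT-PCR, normalized to ACTB, GAPDH and POLR2A.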

Read-out in assay [11]: MicroRNA 122 (MIR122), gene 406906
The experiment in a line: LTEA_HepaRG_MIR122: Life Technologies and Expression Analysis (LTEA) Assay for MicroRNA 122 (MIR122) using HepaRG (AID 2283516). Note: the transcript read is the microRNA miR-122. The method, boiled down: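 Differentiated human HepaRG cells were exposed 48 h in serum-free induction medium to eight half-log concentrations (top 100 uM, 0.5% DMSO). Transcript level was measured by TaqMan qRT-PCR, normalized to ACTB, GAPDH and POLR2A, and fitted bidirectionally versus DMSO.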

Read-out in assay [12]: matrix metalloproteinase-10 (MMP10), MMP10 (gene 4319)
The experiment in a line: LTEA_HepaRG_MMP10: Life Technologies and Expression Analysis (LTEA) Assay for matrix metalloproteinase-10 (MMP10) using HepaRG (AID 2283517). In outline: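 HepaRG, collagen I, ~100,000 cells/well; serum-free induction medium; 48 h exposure, duplicate, 8-pt half-log to 100 uM, 0.5% DMSO. Readout: TaqMan qRT-PCR, normalized to ACTB/GAPDH/POLR2A; bidirectional fit vs DMSO.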

Read-out in a further assay: MYC, MYC (gene 4609)
The experiment in a line: LTEA_HepaRG_MYC: Life Technologies and Expression Analysis (LTEA) Assay for MYC using HepaRG (AID 2283518). The method, boiled down:
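Expression changes were scored by TaqMan qRT-PCR with ACTB, GAPDH and POLR2A normalization. Cultures in serum-free induction medium received duplicate 8-point concentration series, highest 100 uM, for 48 h; DMSO (0.5%) served as baseline.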

Read-out in assay [13]: Paternally Expressed 10 (PEG10), PEG10 (gene 23089)
The experiment in a line: LTEA_HepaRG_PEG10: Life Technologies and Expression Analysis (LTEA) Assay for Paternally Expressed 10 (PEG10) using HepaRG (AID 2283520). The method, boiled down:
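Differentiated HepaRG cells, plated 48 h then switched to serum-free induction medium, were exposed in duplicate for 48 h to eight half-log concentrations topping at 100 uM in 0.5% DMSO. PEG10 mRNA was quantified by TaqMan qRT-PCR, normalised to ACTB, GAPDH and POLR2A.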

Read-out in assay [14]: Nuclear factor NF-kappa-B p105 subunit (Homo sapiens) (UniProt P19838)
Briefly: LTEA_HepaRG_NFKB1: Life Technologies and Expression Analysis (LTEA) Assay for Nuclear Factor Kappa B Subunit 1 (NFKB1) using HepaRG (AID 2283521).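 Note: TaqMan qRT-PCR transcript normalised to ACTB GAPDH and POLR2A housekeeping genes.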 In outline: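 HepaRG, 48 h exposure; 8-pt half-log series from 100 uM in 0.5% DMSO; duplicates. Readout: NFKB1 mRNA by qRT-PCR (Fluidigm arrays), housekeeping-normalized. Gain/loss fit vs DMSO baseline.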

Read-out in assay [15]: Protein phosphatase 2A (PPP2R4), PTPA (gene 5524)
The experiment in a line: LTEA_HepaRG_PPP2R4: Life Technologies and Expression Analysis (LTEA) Assay for Protein phosphatase 2A (PPP2R4) using HepaRG (AID 2283522). In outline:
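Differentiated HepaRG cells in serum-free induction medium were exposed in duplicate for 48 h to eight concentrations, top 100 uM with half-log dilutions, in 0.5% DMSO. PPP2R4 mRNA was quantified by TaqMan qRT-PCR, normalized to ACTB, GAPDH and POLR2A.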

Read-out in assay [16]: Phosphatase and tensin (PTEN), PTEN (gene 5728)
Briefly: LTEA_HepaRG_PTEN: Life Technologies and Expression Analysis (LTEA) Assay for Phosphatase and tensin (PTEN) using HepaRG (AID 2283523). The method, boiled down:
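Differentiated human HepaRG cells, plated 48 h then switched to serum-free induction medium, were exposed in duplicate for 48 h to eight half-log concentrations up to 100 uM in 0.5% DMSO. PTEN mRNA measured by TaqMan qRT-PCR, normalized to ACTB/GAPDH/POLR2A, bidirectional fit versus DMSO.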

Read-out in assay [17]: solute carrier (SLC22A1), SLC22A1 (gene 6580)
Briefly: LTEA_HepaRG_SLC22A1: Life Technologies and Expression Analysis (LTEA) Assay for solute carrier (SLC22A1) using HepaRG (AID 2283524). The method, boiled down:
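Human HepaRG cells were plated 48 h, switched to serum-free induction medium, then exposed in duplicate for 48 h to 8-point half-log series from 100 uM in 0.5% DMSO. SLC22A1 mRNA measured by qRT-PCR, normalized to ACTB/GAPDH/POLR2A, fitted bidirectionally versus DMSO.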

Read-out in assay [18]: Pyruvate Dehydrogenase Kinase 4 (PDK4), PDK4 (gene 5166)
The experiment in a line: LTEA_HepaRG_PDK4: Life Technologies and Expression Analysis (LTEA) Assay for Pyruvate Dehydrogenase Kinase 4 (PDK4) using HepaRG (AID 2283525). The method, boiled down: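 Differentiated human HepaRG cells, pre-cultured 48 h, were exposed in duplicate for 48 h in serum-free induction medium to eight half-log concentrations up to 100 uM in 0.5% DMSO. PDK4 mRNA was quantified by qRT-PCR, normalized to ACTB, GAPDH and POLR2A, bidirectional fitting versus DMSO.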

Read-out in assay [19]: matrix metalloproteinase-3 (MMP3), MMP3 (gene 4314)
Briefly: LTEA_HepaRG_MMP3: Life Technologies and Expression Analysis (LTEA) Assay for matrix metalloproteinase-3 (MMP3) using HepaRG (AID 2283519). The method, boiled down: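 Differentiated human HepaRG cells, plated 48 h on collagen I, were exposed in duplicate for 48 h in serum-free induction medium to eight half-log concentrations up to 100 uM in 0.5% DMSO. MMP3 mRNA was quantified by TaqMan qRT-PCR, normalised to ACTB, GAPDH and POLR2A.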

Structures are written as SMILES. Active and inactive are the calls of the source. Rule for the calls: active = hit-call score of the fitted dose curve at least 0.9, where 1 is the maximum; inactive = score below 0.9.

Chain of Nuclear factor NF-kappa-B p105 subunit (Homo sapiens) (P19838 whole entry, looked up): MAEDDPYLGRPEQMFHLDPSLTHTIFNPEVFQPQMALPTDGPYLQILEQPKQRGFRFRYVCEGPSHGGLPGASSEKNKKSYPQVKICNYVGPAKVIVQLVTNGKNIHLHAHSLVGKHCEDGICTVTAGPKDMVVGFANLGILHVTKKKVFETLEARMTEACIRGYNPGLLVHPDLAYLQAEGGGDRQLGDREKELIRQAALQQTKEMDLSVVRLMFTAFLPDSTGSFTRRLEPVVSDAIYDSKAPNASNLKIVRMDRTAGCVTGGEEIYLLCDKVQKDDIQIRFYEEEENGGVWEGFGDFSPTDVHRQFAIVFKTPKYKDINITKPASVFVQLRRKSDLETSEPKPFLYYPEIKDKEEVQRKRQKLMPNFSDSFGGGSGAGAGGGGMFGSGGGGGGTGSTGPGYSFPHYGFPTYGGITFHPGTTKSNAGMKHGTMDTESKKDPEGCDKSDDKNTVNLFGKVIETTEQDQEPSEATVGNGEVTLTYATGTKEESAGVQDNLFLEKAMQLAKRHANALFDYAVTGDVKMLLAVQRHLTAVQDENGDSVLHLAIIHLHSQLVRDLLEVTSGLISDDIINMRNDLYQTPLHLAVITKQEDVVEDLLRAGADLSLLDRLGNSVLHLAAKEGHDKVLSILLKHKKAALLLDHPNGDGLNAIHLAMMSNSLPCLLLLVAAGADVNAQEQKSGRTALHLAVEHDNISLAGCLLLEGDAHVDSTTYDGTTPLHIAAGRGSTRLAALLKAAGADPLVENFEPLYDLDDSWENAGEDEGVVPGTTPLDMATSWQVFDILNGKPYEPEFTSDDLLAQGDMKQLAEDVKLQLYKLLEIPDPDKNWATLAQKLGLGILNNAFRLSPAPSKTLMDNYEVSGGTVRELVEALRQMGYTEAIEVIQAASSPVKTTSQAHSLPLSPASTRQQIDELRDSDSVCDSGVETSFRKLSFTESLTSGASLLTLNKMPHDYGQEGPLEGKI

As a reminder, the AC50 is the concentration giving half of the maximal activity seen. On to `CCCCC(CC)COC(=O)CC(C(=O)OCC(CC)CCCC)S(=O)(=O)O` (centres undefined), for which the result in [1], in assay [2], in assay [5], in assay [6], in assay [7] and in [9] was inactive. Moreover, the molecule was classed as inactive in [11], in [12], in assay [14] and in assay [18]. Also, the AC50 in [3] is 90.7 µM (active); in assay [4], 91.4 µM (active); in [8], 77.6 µM (active); in assay [10], 82.1 µM (active); in the assay with MYC, MYC (gene 4609), 85 µM (active); in [13], 89 µM (active). In addition, the AC50 in assay [15] is 80.9 µM (active); in [16], 80.9 µM (active); in assay [17], 50 µM (active).

`Cc1ccc(C(C)C)c(O)c1`: the outcome in assay [1], in assay [2], in assay [3], in [4], in assay [5] and in assay [7] was inactive. The outcome in assay [8] is “inactive”; in [9], “inactive”; in [10], “inactive”; in assay [11], “inactive”; in [12] it was “inactive”; with MYC, MYC (gene 4609), “inactive”. The molecule was called inactive in assay [19], in assay [13], in [14], in [15], in assay [16] and in assay [17]. In addition, the molecule was called inactive in assay [18].

On to `O=C(O)Cc1ccccc1Nc1c(Cl)cccc1Cl`, for which, in [1], the AC50 was 16.5 µM (active). The molecule was classed as inactive in assay [2], in [3], in assay [4], in assay [5], in assay [6] and in assay [7]. The outcome in assay [8] is “inactive”; in assay [9], “inactive”; in assay [10], “inactive”; in [11], “inactive”; in assay [12], “inactive”; in the assay with MYC, MYC (gene 4609), “inactive”. For the same molecule, the result in assay [13], in assay [15], in assay [16], in assay [17] and in assay [18] was inactive.

For the molecule `CC(=O)C(C)=CC1C(C)=CCCC1(C)C` (centres undefined), the molecule was classed as inactive in assay [1], in assay [2], in [3], in assay [4], in assay [5] and in assay [7]. For the same molecule, the outcome in [8] was “inactive”; in assay [9] it was “inactive”; in [10], “inactive”; in [11], “inactive”; in [12] it was “inactive”; with MYC, MYC (gene 4609) it was “inactive”. Moreover, the molecule was called inactive in assay [19], in assay [13], in [15], in assay [16], in [17] and in [18].

These data come from PubChem BioAssay (EPA / NIEHS).
